Structures are written as SMILES. Among all 650,000 compounds or so, about 5,900 (0.91%) were called active. The list comes from a sample in which actives are over-represented; it also holds similar structures and randomly drawn compounds. Unmarked numbers belong to inactive results. Rule as the data show it: active = inhibition above about 50%; inactive = the rest.

In this experiment the target is Microphthalmia-associated transcription factor (Homo sapiens) (UniProt O75030). The experiment is described as follows: MITF inhibitors, primary screen, biochemical, AlphaScreen, human (AID 1259374).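 Also: 0% = vehicle wells with protein.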 Particulars: AlphaScreen MITF homodimerization, bead proximity signal; at 2.6 µM; active compounds read high.
Microphthalmia-associated transcription factor (Homo sapiens), sequence (O75030 whole entry, looked up): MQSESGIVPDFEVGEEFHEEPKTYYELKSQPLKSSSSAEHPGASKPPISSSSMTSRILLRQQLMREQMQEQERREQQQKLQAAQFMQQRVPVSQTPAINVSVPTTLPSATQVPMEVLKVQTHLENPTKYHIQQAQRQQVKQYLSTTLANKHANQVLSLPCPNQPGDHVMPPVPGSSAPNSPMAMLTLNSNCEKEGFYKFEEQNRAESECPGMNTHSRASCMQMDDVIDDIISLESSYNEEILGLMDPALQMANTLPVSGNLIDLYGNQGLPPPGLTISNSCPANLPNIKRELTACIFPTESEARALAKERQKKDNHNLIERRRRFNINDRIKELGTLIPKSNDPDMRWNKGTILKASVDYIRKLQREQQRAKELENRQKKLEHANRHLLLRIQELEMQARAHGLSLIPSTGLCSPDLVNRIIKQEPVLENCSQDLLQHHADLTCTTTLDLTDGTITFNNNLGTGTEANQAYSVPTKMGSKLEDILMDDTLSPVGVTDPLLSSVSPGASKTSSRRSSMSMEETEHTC
Consider `N#Cc1ccc(-c2cccnc2)nc1SCC(=O)c1ccc(Cl)cc1`, for which the inhibition was -7.18%. Regarding `c1ccc(CN2CCN(Cc3ccco3)CC2)cc1`, the inhibition was 12.7%. In the case of `CC(C)n1c(N2CCOCC2)nc2c(Nc3ccc(Oc4ccccc4)cc3)ncnc21` it was 9.27%; in that of `CCNc1nc(NCC)nc(C(=O)O)n1`, 55.1% (active). In the case of `CCCNC(=O)N1CCCC(N2CCN(Cc3ccc4c(c3)OCO4)CC2)C1` (stereo not given) it was 12.8%; in that of `CC(C)Nc1cc(N2CCC3(CC2)OCCO3)c2noc3c2c1C(=O)c1ccccc1-3`, 55.8% (active); in that of `CCN(CCN(C)C)Cc1c(Cl)cccc1Cl`, 56.6% (active). Take `O=C1NC(=S)N(c2ccccc2)C(=O)/C1=C/c1ccccc1`: the inhibition is 17.4%. On to `COc1ccc(CNC(=O)CC(C)C)cc1`, for which the inhibition was 4.41%. On to `C/C(=N\NC(=O)CCCc1cc2ccccc2[nH]1)c1ccncc1`, for which the inhibition is 12.8%. Consider `COc1ccc2c(c1)CC(c1nc(Nc3ccc4cnccc4c3)c3ccccc3n1)CO2` (stereo not given), for which the inhibition was 55.2% (active). Under `COc1cccc(/C=C(\C#N)c2nc3ccccc3[nH]2)c1OCc1ccc(Cl)cc1Cl` stands 52.7% (active); under `CCOC(=O)c1sc(NC(=O)C(C)Sc2nnc(CNC(=O)c3ccc(Cl)cc3Cl)n2C)c(C(=O)OCC)c1C` (stereo not given), -5.12%. In the case of `NC(=O)CCn1cc(/C=C2\Cc3ccccc3C2=O)c2ccccc21` it was -5.7%; in that of `CCc1ccccc1NC(=O)c1cc2nc(-c3cccs3)cc(C(F)(F)F)n2n1`, 23.3%.

With `COC(=O)C1=C(O)/C(=C\c2ccccc2C(F)(F)F)N=C1C`, the inhibition was 1.73%. In the case of `COc1cc2nc(-c3cccc(C(C)=O)c3)nc(Nc3ccc(N4CCOCC4)cc3)c2cc1OC` it was 1.79%. In the case of `Cn1c(=O)oc2cc(S(=O)(=O)N3CCC(C(=O)NCCC4=CCCCC4)CC3)ccc21` it was -12.8%; in that of `c1ccc(CCCNc2nccc(Nc3ccncn3)n2)cc1`, 10.6%. Under `COc1cc(Br)cc(/C=N\NC(=O)c2ccc(C)nc2)c1O` stands 60.8% (active).

Take `c1ccc(-n2cc(CN3CCOCC3)c(-c3ccc4c(c3)OCCO4)n2)cc1`: the inhibition was 61.7% (active). In the case of `COc1cc(Br)cc(CN2CCCN(C)CC2)c1O` it was 7.81%. Under `CN(c1ccccc1)S(=O)(=O)c1ccc(C(=O)N2CCc3ccccc32)cc1` stands -6.36%; under `CC(C)CCN1CCNC(=O)C1CC(=O)N1CCCO1` (stereo not given), 1.48%; under `COc1cc(OC)c(OC)cc1CN1CCN(Cc2ccc(F)cc2)CC1`, 64% (active). In the case of `O=C(C1CCN(Cc2nc3ccccc3[nH]2)CC1)N1CCN(c2ccc(Cl)nn2)CC1`, the inhibition is -4.97%.

Turning to `CC1=C(C(=O)OCC(C)C)C(c2cccc(OCc3ccccc3)c2)C2=C(CCCC2=O)N1` (stereo not given), the inhibition was 0.37%.

As to `C=CCc1cc(C)ccc1OCC(O)Cn1cnc2ccccc21` (stereo not given), the inhibition is 4.8%.

As for `CCCCC(=O)NC(c1ccc(OC)cc1)c1cc([N+](=O)[O-])c2cccnc2c1O` (stereo not given), the inhibition was 18.8%. `Cc1nn(-c2ccccn2)c2c1C(=O)/C(=C\Nc1cccc([N+](=O)[O-])c1)CC2`: the inhibition was -6.22%. Consider `COc1ccc2[nH]c3c(c2c1)CCOC31CCN(C(=O)N[C@@H](C)c2ccccc2)CC1`, for which the inhibition is -20.6%. In the case of `N#C/C(=C\c1ccc(-c2ccc(S(N)(=O)=O)cc2)o1)C(N)=O` it was 3.71%.

Regarding `CC(C)(C)NCCOCCOc1ccc(Cl)c(Cl)c1`, the inhibition was 73.1% (active). Under `COc1ccc(NC(=O)C2CC(=O)N(c3ccc(Oc4ccccc4)cc3)C2)cc1` (stereo not given) stands 12.4%; under `COc1cc(C2C3=C(Nc4[nH]c(=O)[nH]c(=O)c42)C(=O)CC(C)(C)C3)ccc1O` (stereo not given), -4.39%; under `Clc1ccc(-c2cc(NCCCn3ccnc3)ncn2)cc1`, 14.7%. On to `CN1CCN(c2nccnc2-c2cccc(C(=O)NCCO)c2)CC1`, for which the inhibition was 4.98%. Under `C#CC(C)(C)OC(=O)C1C2C=CC(C2)C1C(=O)O` (stereo not given) stands 21.6%. For `Cc1cc(Br)ccc1OCCN1CCNCC1`, the inhibition was 36.3%. Under `COc1ccccc1NC(=O)c1ccc(N2CC3CC(C2)c2cccc(=O)n2C3)c(NC(=O)c2cccnc2)c1` (stereo not given) stands -6.03%. Take `CNC(=O)COC(=O)/C=C/c1ccc(C)o1`: the inhibition was 18.9%. Under `COc1ccc(CN[C@H]2C[C@H]3C(=O)N[C@@H](C(C)C)C(=O)N3C2)cc1` stands 16%; under `COc1cccc(CN2CCN(C(=O)c3ccccc3F)CC2)c1`, 56.7% (active). In the case of `Clc1ccc(OCCOCCn2ccnc2)c(Br)c1`, the inhibition is 46.3%.

Consider `CN(C)CCNC(=O)c1ccc(-c2cnc3c(NCc4ccc(F)cc4)nccn23)cc1`, for which the inhibition was -23.3%.

Regarding `CCOc1ccc(-c2ncnn2-c2sc3c(c2C#N)CCCC3)cc1`, the inhibition was -3.27%.

Regarding `O=C(CCN1C(=O)C2CCCCC2C1=O)N1CCc2c(nc(N3CCCC3)[nH]c2=O)C1` (stereo not given), the inhibition is -0.41%.

With `COc1ccc(CNCc2cccc(F)c2)c(OC)c1`, the inhibition was 17.1%. Under `O=C(Nc1cccc(Br)c1)N1CCC(CN2CCCC2)CC1` stands 5.45%. In the case of `COCCCN(C(=O)c1cc2ccccc2o1)C1(C(=O)Nc2ccccc2)CCCC1` it was 6.26%; in that of `COc1cc(CN2CCN(Cc3cccnc3)CC2)cc(OC)c1OC`, 80.7% (active); in that of `CCOC(=O)COc1cc2occ(Oc3cnn(-c4ccccc4)c3)c(=O)c2cc1CC`, 9.58%.

On to `Cc1ccccc1C(=O)Nc1ccc(S(=O)(=O)NCc2ccccc2)cc1`, for which the inhibition was 5.75%. In the case of `COc1ccccc1N1C(=O)NC(=O)/C(=C/c2cc(OC)c(O)c([N+](=O)[O-])c2)C1=O` it was -6.01%; in that of `N#C/C(=C\c1ccc(-c2ccc(F)cc2)o1)C(=O)O`, 9.25%.

On to `CCCCN1C(=O)c2cccc3c(C(C)=O)ccc(c23)C1=O`, for which the inhibition is 7.62%. Under `CC(C)Oc1ccccc1/C=C(\C#N)C(=O)Nc1ccccc1` stands -0.06%. In the case of `CCOC(=O)c1c(NC(=O)c2ccccc2Br)sc2c1CC(C)(C)NC2(C)C` it was 3.37%; in that of `O=C(Nc1nc2ccccc2n1CCOc1ccc(F)cc1)c1ccc(Cl)cc1`, -6.19%. As to `Cc1ccccc1N1C(=O)NC(=O)/C(=C\c2ccoc2)C1=O`, the inhibition was 52.5% (active). Under `COc1cccc(NC(=O)C2CCN(S(=O)(=O)c3ccc4c(c3)oc(=O)n4C)CC2)c1` stands -1.03%; under `Cc1ccc2nc3sc(C(=O)N4CC(=O)Nc5ccccc54)c(N)c3cc2c1`, -4.39%. Under `c1ccc(-c2ccc(OCCCNCCN3CCOCC3)cc2)cc1` stands -7.58%; under `O=C(CSc1ccccc1)Nc1nc(-c2ccccn2)cs1`, 0.84%; under `CCN(CC)C(=O)C1CCCN(Cc2ccccc2OC)C1` (stereo not given), 16.3%. In the case of `CCS(=O)(=O)N1CCC(c2nnc(C3CC3)s2)CC1` it was 1.6%.

For `O=c1c2sc(=S)n(CCc3ccccc3)c2[nH]c(=S)n1Cc1ccco1`, the inhibition was -11.5%.

Regarding `Cc1ccc2[nH]c3nc(N/N=C/c4ccc(N(C)C)cc4)nnc3c2c1`, the inhibition was 15.6%.

In the case of `Cc1nc2ccccn2c1/C(O)=C1\C(=O)C(=O)N(Cc2ccccc2)C1c1cccnc1` (stereo not given), the inhibition is 66.2% (active). Consider `O=S(=O)(NCc1cccnc1)c1ccc(-n2cnnn2)cc1`, for which the inhibition is -8.13%. In the case of `COCCn1nnnc1C(c1ccc2ncccc2c1)N1CCOCC1` (stereo not given) it was 12%; in that of `COc1ccc(C(=O)N/C(=C\c2cccc([N+](=O)[O-])c2)C(=O)NC(CC(C)C)C(=O)O)cc1` (stereo not given), -8.1%; in that of `COc1ccccc1CNC(=O)c1ccccc1Br`, 7.79%. Take `CCN(CC)S(=O)(=O)c1ccc(OCC(=O)Nc2ccc(C(C)=O)cc2)c([N+](=O)[O-])c1`: the inhibition is -5.88%. In the case of `O=C(NCCc1ccccc1)c1c[nH]c2ccc(S(=O)(=O)N3CCc4ccccc43)cc2c1=O`, the inhibition was 5.29%. Under `CCOC(=O)c1ccccc1NC(=O)C1CC(=O)N(c2ccc(Cl)c(Cl)c2)C1` (stereo not given) stands -0.38%. In the case of `CCN(CC)c1ccc(NC(=O)c2ccc(OC)cc2)c(C)c1` it was -6.58%. For the compound `COc1cc(CN2CCN(Cc3cc(OC)c(OC)cc3OC)CC2)cc(OC)c1`, the inhibition was 75.9% (active). In the case of `CCOC(=O)C(NC(=O)c1ccc(N2CC3CC(C2)c2cccc(=O)n2C3)c(NC(=O)c2cc(OC)cc(OC)c2)c1)C(=O)OCC` (stereo not given) it was -6.03%. In the case of `Cc1nc(Nc2ccncc2)cc(-c2ccc(F)cc2)n1` it was 0.1%. In the case of `CCOc1cc(CN2CCN(Cc3ccccn3)CC2)ccc1OC` it was 62.3% (active); in that of `COc1cc(OC)c(OC)cc1CN1CCN(C(=O)c2ccccc2F)CC1`, 17.8%; in that of `COc1ccc2[nH]c3c(c2c1)CCOC31CCN(C(=O)CC2(CC(=O)O)CCCC2)CC1`, -10.7%.

Consider `c1ccc2cc(OCCOCCN3CCOCC3)ccc2c1`, for which the inhibition was 12.8%.

In the case of `COc1ccc(OCCOCCOc2ccc([N+](=O)[O-])cc2Cl)cc1`, the inhibition is 3.66%. In the case of `O=C(COc1ccc([N+](=O)[O-])cc1)Nc1ccc(Cl)cc1` it was 12.6%.

For `CC(=O)c1cccc(N2C(=O)c3cccnc3C2=O)c1`, the inhibition is 50.6% (active).

Consider `CCN(CC)CCN1COc2c(cc(Cl)c3cccnc23)C1`, for which the inhibition was 102% (active). In the case of `O=c1cc(Cc2n[nH]c(=S)n2-c2ccc(F)cc2)[nH]c(=O)[nH]1` it was 8.67%; in that of `O=C(CCN1C(=O)C2C3C=CC(C3)C2C1=O)Nc1ncc(S(=O)(=O)c2ccc([N+](=O)[O-])cc2)s1` (stereo not given), 2.57%; in that of `COc1ccc(-c2nc(N)c3[nH]cnc3n2)cc1`, -0.37%. Under `C[C@@H](c1ccccc1)N1C(=O)[C@H]2[C@H]3[C@H](O)C=CC(=O)[C@@H]3CC[C@H]2C1=O` stands 17.6%; under `COc1cccc(CN2CCC(C(=O)NC(C)(C)C)CC2)c1`, 18.9%; under `O=C(c1ccccc1)c1ccc(OCC(O)CNCC2CCCO2)cc1` (stereo not given), 12.1%. As to `COc1cc(-c2cc(C(N)=O)on2)ccc1O`, the inhibition is 3.55%.

As usually defined, the inhibition is the drop in the measured response relative to a control, in per cent.

The values above are taken from PubChem BioAssay AID1259374 (The Scripps Research Institute Molecular Screening Center, 2018).
